LGR2 inh = inhibitors of bursicon-induced LGR2 CRE-luciferase signal, primary screen, cell-based, HEK293, CRE-luciferase reporter, bursicon stimulation; AID 720647, 2013; hit rate 0.35% among 380,000; inhibition, % at 9.99 µM; bursicon-stimulated, 4 h;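 active = drop in luminescence signal, shown as inhibition above about 50% in the replicate tests, limit read from the data, passing the limit was not always enough; inconclusive = probably only some replicates passing the limit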;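 note: agonist challenge used bursicon conditioned medium at about half maximal strength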
HSF1 inhib = HSF1 inhibitors in luciferase reporter cells, primary screen, cell-based, NIH3T3, luminescence. NIH3T3-HGL HSE-luciferase, MG132-induced, luminescence 8 h; stronger effect = lower value. hit rate 0.77% among 300,000. activity change, negative = inhibition, % at 7.5 µM (by protocol);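 active = more than half of replicate wells show activity change below -50%, luminescence cut by over half; inconclusive = some wells, but at most half, below -50%; inactive = no replicate well below -50%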;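 note: luciferase reports HSF-1 transcriptional activity via heat shock element; 0% = median of DMSO wells and -100% = zero luminescence signal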
HSF-1 act = HSF-1 activators, primary screen, NIH3T3-HGL cells, MG132 stress, luminescence, single point; NIH3T3-HGL HSF-1 luciferase reporter, 8 h; 100% = twice DMSO control signal; activation, % at 9 µM; hit rate 1.7% among 300,000;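 active = mean replicate activation of at least 50% with a set share of replicates each reaching 50%; inconclusive = only one of those two conditions met; inactive = mean below 50% and too few replicates reaching it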;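 note: 0% = median of the neutral control wells and 100% = twice that signal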
LMP1 NFkB inh = EBV LMP1-driven NF-kappaB luciferase reporter inhibitors, primary screen, cell-based, luminescence, single point; LMP1-induced NF-kappaB luciferase reporter cells; inhibition, % at 12.5 µM; hit rate 0.69% among 350,000; AID 504558, 2011; in the data active = inhibition above about 41%; inconclusive = no clear call, values can overlap the other calls;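 note: 0% = neutral control wells and 100% = reference inhibitor control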
TROY NFkB inh = inhibitors of TROY-driven NF-kB signaling, primary screen, Q293 LMP1-TROYcd cells, NF-kB luciferase, uHTS; Q293 LMP1-TROYcd NF-kB luciferase reporter, 4 h; inhibition, % at 10 µM; hit rate 0.98% among 360,000; AID 1347056, 2019;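 active = compounds whose plate-normalised and pattern-corrected inhibition of the luciferase reporter signal at the single screening dose is 50% or more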
TWEAK-Fn14 inh = inhibitors of TWEAK-Fn14 signaling, primary screen, luciferase reporter cells, uHTS; hit rate 2% among 360,000; TWEAK-stimulated Fn14 reporter cells, luciferase luminescence, 8 h; inhibition, % at 10 µM; in the data active = inhibition above about 50%
* marks the source's active call; other numbers are inactive results. Most compounds without a hit are left out; they make up all but 3.6% or so of the library.

How did CN(C(=O)CN1C(=O)S/C(=C\c2ccccc2Cl)C1=O)C1CCS(=O)(=O)C1 (stereo unspecified) do in these assays?
LGR2 inh: 3; HSF1 inhib: -4; HSF-1 act: -15; LMP1 NFkB inh: -6; TROY NFkB inh: -11; TWEAK-Fn14 inh: 58*

What do the screens show for `O=C(Nc1cccc(Cl)c1Cl)c1snnc1-c1ccccc1`?
HSF1 inhib: -86*; HSF-1 act: -89; LMP1 NFkB inh: 8; TROY NFkB inh: 8; TWEAK-Fn14 inh: 0

How did CCC(C)Nc1nc(Cl)nc(N(C#N)CN2C(=O)c3ccccc3S2(=O)=O)n1 (stereo unspecified) do in these assays?
LGR2 inh: -2; HSF1 inhib: 54; HSF-1 act: 76*; LMP1 NFkB inh: -2; TROY NFkB inh: 18; TWEAK-Fn14 inh: 4

Results for NC(=O)c1nsc(C(=O)N(Cc2ccco2)C(C(=O)NCC2CCCO2)c2ccc(O)cc2)c1N (stereo unspecified) ?
LGR2 inh: -4; HSF1 inhib: -16; HSF-1 act: -4; LMP1 NFkB inh: -5; TROY NFkB inh: -1; TWEAK-Fn14 inh: 13

How did COc1ccc(OC)c(NC(=O)CS(=O)(=O)Cc2ccccc2)c1 do in these assays?
LGR2 inh: -8; HSF1 inhib: -61*; HSF-1 act: -71; LMP1 NFkB inh: 3; TROY NFkB inh: 14; TWEAK-Fn14 inh: 3

Results for CN(C)S(=O)(=O)c1cccc(NC(=O)COC(=O)/C=C/c2ccc(Br)o2)c1 ?
LGR2 inh: 7; HSF1 inhib: 5; HSF-1 act: 3; LMP1 NFkB inh: -18; TROY NFkB inh: 1; TWEAK-Fn14 inh: 1

How did CC1CCc2nc(/C(C#N)=C/c3ccncc3)sc2C1 (stereo unspecified) do in these assays?
LGR2 inh: -10; HSF1 inhib: 64; HSF-1 act: 97*; LMP1 NFkB inh: -12; TROY NFkB inh: -9; TWEAK-Fn14 inh: 1

Results for O=C(Nc1cccc(F)c1)N1C[C@H]2[C@@H](c3ccccc31)[C@@H](CO)N2C(=O)c1ccccc1F ?
LGR2 inh: 0

How did COc1ccc(C2C3=C(Nc4ncnn42)c2ccccc2CCC3)cc1 (stereo unspecified) do in these assays?
HSF1 inhib: -3; HSF-1 act: -9; LMP1 NFkB inh: 7; TROY NFkB inh: -9; TWEAK-Fn14 inh: -11

What do the screens show for `O=C(c1ccccn1)N1CC(=O)N2[C@H](C1)[C@H](c1ccc(C#Cc3ccccc3)cc1)[C@@H]2CO`?
LGR2 inh: 6

Results for COc1cc(C(=O)Nc2cc(-c3cn4cccnc4n3)ccc2C)cc(OC)c1OC ?
LGR2 inh: 8; HSF1 inhib: -2; HSF-1 act: 9; LMP1 NFkB inh: 1; TROY NFkB inh: 0; TWEAK-Fn14 inh: 92*

How did CC(=O)Nc1ccc2c(c1)OCCOCCOc1cc(NC(C)=O)ccc1OCCOCCOCCO2 do in these assays?
LGR2 inh: -3; HSF1 inhib: -1; HSF-1 act: 3

What do the screens show for `CC1CCN(c2ncnc3c2cnn3-c2ccccc2)CC1`?
LGR2 inh: -59; HSF1 inhib: 35; HSF-1 act: 57*; LMP1 NFkB inh: -34; TROY NFkB inh: 14; TWEAK-Fn14 inh: -5

How did COc1ccc(/C=N/Nc2nnc(C)n2N)cc1OC(C)=O do in these assays?
LGR2 inh: 7; HSF1 inhib: 40; HSF-1 act: 80*; LMP1 NFkB inh: -4; TROY NFkB inh: 16; TWEAK-Fn14 inh: 14

How did CCCCc1ccc(-c2nc(-c3ccncc3)no2)cc1 do in these assays?
HSF1 inhib: 19; HSF-1 act: 21; LMP1 NFkB inh: -19; TROY NFkB inh: -30; TWEAK-Fn14 inh: 33

How did COc1ccc(NC(=O)Cn2ncc(Cl)c(Cl)c2=O)cc1S(=O)(=O)N1CCOCC1 do in these assays?
LGR2 inh: -14; HSF1 inhib: -4; HSF-1 act: -9; LMP1 NFkB inh: -14; TROY NFkB inh: -2; TWEAK-Fn14 inh: 74*

Results for O=C(C[C@H]1CC[C@@H](NC(=O)CC2CC2)[C@H](CO)O1)NCc1ccccc1 ?
LGR2 inh: 1

How did O=S(=O)(Nc1cccc2ccccc12)c1ccccc1 do in these assays?
LGR2 inh: -3; HSF1 inhib: 52; HSF-1 act: 61*; LMP1 NFkB inh: 2; TROY NFkB inh: -3; TWEAK-Fn14 inh: 6

How did c1ccc2c(c1)OCC(c1csc3ncnc(N4CCOCC4)c13)O2 (stereo unspecified) do in these assays?
LGR2 inh: 5; HSF1 inhib: -57*; HSF-1 act: -66; LMP1 NFkB inh: 11; TROY NFkB inh: 21; TWEAK-Fn14 inh: 30

What do the screens show for `C[C@H](CO)N1C[C@H](C)[C@@H](CN(C)C(=O)CCCN(C)C)OCCCC[C@H](C)Oc2ccc(NS(=O)(=O)c3cn(C)cn3)cc2C1=O`?
LGR2 inh: -3

What do the screens show for `O=C1CC(c2ccc(F)cc2)Cc2nc(N3CCN(c4ccccc4)CC3)ncc21` (stereo unspecified)?
LGR2 inh: -28; HSF1 inhib: -3; HSF-1 act: -8; LMP1 NFkB inh: 0; TROY NFkB inh: -2; TWEAK-Fn14 inh: 45

How did Cc1ccc(NC(=O)CNc2ccc(Cl)c(Cl)c2)cc1S(=O)(=O)N(C)C do in these assays?
LGR2 inh: -2; HSF1 inhib: -1; HSF-1 act: 3; LMP1 NFkB inh: 20; TROY NFkB inh: 30; TWEAK-Fn14 inh: 91*

What do the screens show for `CCC(=O)N1C[C@@H](C)[C@H](OC)CN(C)C(=O)c2cc(NC(=O)c3ccno3)ccc2OC[C@@H]1C`?
LGR2 inh: -14

What do the screens show for `COc1cccc(C(=O)N2CCN(c3ccccn3)CC2)c1`?
LGR2 inh: -14; HSF1 inhib: 4; HSF-1 act: 6; LMP1 NFkB inh: 49*; TROY NFkB inh: 5; TWEAK-Fn14 inh: -25

How did Cc1nnc(SCC(=O)Nc2cccc(S(=O)(=O)NC3=NCCCCC3)c2)n1Cc1ccccc1 do in these assays?
LGR2 inh: -17; HSF1 inhib: -3; HSF-1 act: -4; LMP1 NFkB inh: -5; TROY NFkB inh: 15; TWEAK-Fn14 inh: -1

Results for Cc1ccc(N=C2NC(=O)/C(=C/c3cccn3C)S2)cc1C ?
LGR2 inh: -23; HSF1 inhib: 29; HSF-1 act: 54*; TROY NFkB inh: -80; TWEAK-Fn14 inh: -12

How did CO[C@@H]1CN(C)C(=O)c2ccc(NC(C)=O)cc2OC[C@@H](C)N(Cc2ccncc2)C[C@H]1C do in these assays?
LGR2 inh: -7

Results for Cc1ccc(F)cc1-c1cc(C(=O)NCc2cc(C(F)(F)F)cc(C(F)(F)F)c2)[nH]n1 ?
LGR2 inh: 6; TROY NFkB inh: 53*; TWEAK-Fn14 inh: 19

Results for Cc1cccc(N=Nc2c(C)c(C#N)c(O)[nH]c2=O)c1 ?
LGR2 inh: -47; HSF1 inhib: 21; HSF-1 act: 54*; LMP1 NFkB inh: 1; TROY NFkB inh: -50; TWEAK-Fn14 inh: -40

What do the screens show for `COc1cccc(NC2SC(=O)N(c3ccccc3)C2=O)c1` (stereo unspecified)?
LGR2 inh: 46; HSF1 inhib: 35; HSF-1 act: 59*; LMP1 NFkB inh: -34; TROY NFkB inh: -33; TWEAK-Fn14 inh: -1

What do the screens show for `CO[C@H]1CN(C)C(=O)c2ccc(NC(=O)c3ccccc3)cc2OC[C@H](C)N(C(C)=O)C[C@H]1C`?
LGR2 inh: 9
